BoNT-A LC inh2 – BoNT/A light chain protease inhibitors, primary screen, biochemical, flow cytometry, MLPCN library; inhibition, % at 10 µM; multiplex microsphere protease substrate cleavage; hit rate 0.17% among 360,000; AID 588499, 2011; Botulinum neurotoxin type A light chain protease (Clostridium botulinum A str. ATCC 3502); also: plate controls were buffer without enzyme for full effect and enzyme alone for no effect
Anthrax LF prot – Bacillus anthracis LF protease inhibitors, primary screen, biochemical, multiplex microsphere, MLPCN library. Lethal factor (Bacillus anthracis), P15917. multiplex microsphere protease cleavage assay. inhibition, % at 10 µM. hit rate 0.12% among 360,000; also: plate controls were buffer without enzyme for full effect and enzyme alone for no effect
Target sequence (P15917 whole entry, looked up): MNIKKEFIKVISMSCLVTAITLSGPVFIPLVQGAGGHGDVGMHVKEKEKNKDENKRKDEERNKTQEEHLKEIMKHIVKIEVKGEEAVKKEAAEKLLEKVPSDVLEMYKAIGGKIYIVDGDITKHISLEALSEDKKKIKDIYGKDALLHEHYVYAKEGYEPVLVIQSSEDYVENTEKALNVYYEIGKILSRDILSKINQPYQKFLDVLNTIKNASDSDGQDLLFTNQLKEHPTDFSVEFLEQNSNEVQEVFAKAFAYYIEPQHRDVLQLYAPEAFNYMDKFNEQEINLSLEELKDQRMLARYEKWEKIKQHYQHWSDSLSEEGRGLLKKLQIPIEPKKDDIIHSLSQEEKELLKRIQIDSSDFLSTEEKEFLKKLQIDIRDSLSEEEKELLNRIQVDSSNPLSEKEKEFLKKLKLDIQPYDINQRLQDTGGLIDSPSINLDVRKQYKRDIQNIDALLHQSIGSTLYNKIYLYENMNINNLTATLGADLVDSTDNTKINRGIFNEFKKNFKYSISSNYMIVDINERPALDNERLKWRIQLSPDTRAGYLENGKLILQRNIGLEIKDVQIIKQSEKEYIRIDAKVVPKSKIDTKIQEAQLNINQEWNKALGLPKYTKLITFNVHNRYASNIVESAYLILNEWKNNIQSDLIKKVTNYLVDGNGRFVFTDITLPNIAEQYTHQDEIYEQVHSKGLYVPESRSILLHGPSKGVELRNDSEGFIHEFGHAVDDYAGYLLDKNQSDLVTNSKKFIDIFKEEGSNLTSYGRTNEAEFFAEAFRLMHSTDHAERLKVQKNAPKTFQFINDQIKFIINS
SSB-PriA inh – inhibitors of Klebsiella pneumoniae PriA binding to SSB C-terminal tail, primary screen, biochemical, AlphaScreen. PriA–SSB C-terminal tail interaction (Klebsiella pneumoniae). AlphaScreen SSBct-PriA binding, biotinylated peptide. inhibition, % at 33 µM. hit rate 0.6% among 430,000. AID 1272365, 2023; in the data active = inhibition mostly above about 37%, no sharp cut-off; inactive = mostly below about 20%;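 also: plate controls were negative control peptide for no effect and reference peptide for full effect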
Autofluor counter – compound fluorescence in toxin protease inhibitor counterscreen; compound autofluorescence counterscreen, microsphere flow cytometry; hits give high values; fluorescence intensity (test concentration not listed); hit rate 3.1% among 360,000; in the data active = fluorescence intensity above about 16000; inconclusive = no clear call, values can overlap the other calls
BoNT F protease – BoNT/F light chain protease inhibitors, primary screen, biochemical, flow cytometry, MLPCN library. Multiplex microsphere protease cleavage assay. inhibition, % at 10 µM. hit rate 0.22% among 360,000; in the data active = inhibition above about 35%, passing the limit was not always enough; inconclusive = no clear call, values can overlap the other calls; also: plate controls were buffer without enzyme for full effect and enzyme alone for no effect
* marks the source's active call; other numbers are inactive results; ? = inconclusive; . = no result shown. In the library only some 3.1% were active in any assay of this set; here they are far more common. Rule as the data show it, unless noted: active = inhibition above about 30%; inconclusive = no clear call, values can overlap the other calls; inactive = below that.

SMILES | BoNT-A LC inh2 | Anthrax LF prot | SSB-PriA inh | Autofluor counter | BoNT F protease
C=C(C)CSc1nc2sc3c(c2c(=O)n1C1CCCCC1)CCN(C)C3 | 32.6* | 13.4 | 14.6 | 7245 | -3.7
CN(CC#CCNC(=O)NCCCc1ccccc1)Cc1ccccc1 | . | . | -1.0 | . | .
O=C(CCc1ccccc1)Nc1ccc2c(=O)c3ccccc3oc2c1 | . | . | -4.0 | . | .
Cc1cc(Cl)ccc1NC(=O)COC(=O)c1cc([N+](=O)[O-])ccc1N1CCOCC1 | -187.1 | -43.9 | 7.8 | 49183* | -287.1
Cc1nc2ccccc2c(=O)n1-c1nccs1 | 0.4 | -1.8 | . | 5741 | 7.1
COc1ccc(C(C)C)cc1S(=O)(=O)n1cc(C)nc1-c1ccccc1 | . | . | 4.0 | . | .
O=C1c2ccccc2C(=O)N1CCCCN(C(=O)c1ccco1)c1ccc(Cl)cc1 | -0.1 | -4.4 | -78.0 | 3220 | 0.8
O=C(NCCSC1CCOCC1)NCCc1ccccc1 | . | . | -17.0 | . | .
O=C(CNCc1ccccc1Cl)Nc1ccc2c(c1)OCCO2 | -0.5 | -6.5 | 1.1 | 6224 | -20.1
COc1ccc(-c2nc3cc(NC(=O)Cc4ccc(OC)c(OC)c4)ccc3o2)cc1 | -0.8 | -3.4 | 6.0 | 16446* | -3.4
O=C1c2ccccc2C(=O)N1c1ccc(OC(F)(F)F)cc1 | . | . | -18.0 | . | .
Cn1c(=O)c2c(nc(CN3CCN(Cc4ccccc4)CC3)n2Cc2ccc(F)cc2)n(C)c1=O | -0.3 | -1.0 | 3.1 | 6409 | 4.8
COC(=O)c1ccc(NC(=O)c2cc(=O)c(OC)cn2C)cc1 | . | . | 1.0 | . | .
CC(Nc1nc(-c2ccccc2)nc2ccccc12)c1ccccc1 (stereo unspecified) | -0.2 | -1.2 | -17.6 | 6147 | -0.6
Cc1ccc(-c2nc(SCCCN3C(=O)c4cccc5cccc(c45)C3=O)n[nH]2)cc1 | . | . | -5.0 | . | .
Nc1cc(OCc2ccc3c(c2)OCO3)ncn1 | . | . | -11.0 | . | .
CCC(=O)Nc1ccc(NC(=O)c2ccco2)c(OC)c1 | 0.7 | -3.0 | -20.6 | 4538 | 12.8
O=C(Nc1ccc(Cl)cc1C(=O)NCC1CCCO1)c1ccco1 (stereo unspecified) | -1.7 | 1.3 | -13.5 | 23431* | -3.2
O=C(ON=C1CCN(c2ccc([N+](=O)[O-])cc2)CC1)c1ccccc1 | ? | 1.8 | -4.7 | 19501* | 0.9
O=C(Nc1ccc(Br)cc1F)C1CSc2nccc(=O)n2C1 (stereo unspecified) | . | . | -2.0 | . | .
COc1cc(/C=C/C(=O)NCCn2c(C)cc3ccccc32)cc(OC)c1OC | 0.7 | 0.2 | 48.4* | 6130 | 0.6
CCN1CCN(c2ccc(NC(=O)c3ccc4c(c3)OCO4)cc2)CC1 | -0.7 | -7.5 | 4.9 | 16331* | -9.1
Cc1cccc(C)c1N(CC(O)Cn1c2ccccc2c2ccccc21)S(C)(=O)=O (stereo unspecified) | 1.5 | -0.2 | -3.4 | 21877* | 1.2
COC(=O)c1nn(-c2ccc(OC)cc2)c(=O)cc1Oc1ccccc1 | 1.7 | -1.0 | -14.1 | 21753* | 3.0
Cc1nc2sc(C(c3ccc(Cl)cc3)N3CC(C)OC(C)C3)c(O)n2n1 (stereo unspecified) | 1.7 | 0.7 | -7.6 | 3430 | 35.9*
SMILES | BoNT-A LC inh2 | Anthrax LF prot | SSB-PriA inh | Autofluor counter | BoNT F protease
COc1ccc(/C=C/C(=O)NC(=S)Nc2ccccn2)cc1 | -0.8 | -8.2 | 38.4* | 3943 | 10.0
COc1ccc(C2=NOC3(CC(=O)N(c4ccc5ccccc5c4)C3=O)C2)c(OC)c1 (stereo unspecified) | ? | -2.2 | -7.0 | 17080* | -6.9
S=c1nc(C2CCCCC2)[nH][nH]1 | -3.2 | -4.8 | -7.5 | 17098* | -5.9
O=C(Nc1ccc2c(c1)CN(C(=O)c1ccco1)CC2)c1ccco1 | . | . | -4.0 | . | .
COc1ccc(OC)c(S(=O)(=O)N2CCC(c3nnc(-c4ccc(F)cc4)o3)CC2)c1 | . | . | -3.0 | . | .
C=CCN(CC=C)C(=S)NC(=O)c1ccc(OC)cc1 | -0.5 | -3.8 | -6.3 | 3335 | -3.4
CCS(=O)(=O)c1ccc(CC(=O)Nc2nnc(-c3ccco3)o2)cc1 | . | . | 54.0* | . | .
Cc1ccc(NC(=O)CC2SC(=O)N(c3ccccc3)C2=O)cc1 (stereo unspecified) | 0.1 | -7.0 | -3.5 | 4564 | -16.5
COc1ccc(NC(=O)Nc2ccc(Br)cn2)cc1OC | -3.8 | -2.8 | -2.6 | 17621* | -12.6
